{"source": "ChEMBL document CHEMBL3433997", "about": "“St. Jude Leishmania screening dataset” (2016)", "type_in_all_cases": "functional", "key": {"[1]": {"molecular_target": "Solute carrier family 2, facilitated glucose transporter member 1 (Homo sapiens) (UniProt P11166)", "sequence (P11166 whole entry)": "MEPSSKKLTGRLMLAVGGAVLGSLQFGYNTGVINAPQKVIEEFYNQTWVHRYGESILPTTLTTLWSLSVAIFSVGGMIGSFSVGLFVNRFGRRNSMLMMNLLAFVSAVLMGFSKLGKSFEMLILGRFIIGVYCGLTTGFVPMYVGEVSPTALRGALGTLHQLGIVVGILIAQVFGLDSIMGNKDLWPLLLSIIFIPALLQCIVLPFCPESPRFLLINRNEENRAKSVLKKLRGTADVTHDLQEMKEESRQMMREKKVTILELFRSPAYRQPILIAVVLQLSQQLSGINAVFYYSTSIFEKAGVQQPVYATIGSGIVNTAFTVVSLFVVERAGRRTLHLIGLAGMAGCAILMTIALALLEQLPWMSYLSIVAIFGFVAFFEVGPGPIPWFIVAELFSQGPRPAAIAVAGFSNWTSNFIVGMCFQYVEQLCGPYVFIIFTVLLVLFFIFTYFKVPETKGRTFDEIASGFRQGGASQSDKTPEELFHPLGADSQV", "experiment": "ST_JUDE_LEISH: Cytotoxicity at 2uM final concentration against transgenic Leishmania Mexicana promastigotes LmGLUT1 that are glucose transport deficient and complemented with the human glucose transporter GLUT1. Activity is measured by DNA content using SYBR green in vitro"}, "[2]": {"molecular_target": "Hexose transporter 1 (Plasmodium falciparum) (UniProt O97467)", "experiment": "ST_JUDE_LEISH: Cytotoxicity at 2uM final concentration against transgenic Leishmania Mexicana promastigotes LmPfHT that are glucose transport deficient and complemented with the Plasmodium falciparum hexose transporter. Activity is measured by DNA content using SYBR green in vitro"}, "[3]": {"molecular_target": "Glucose transporter (Leishmania mexicana) (UniProt O61059)", "experiment": "ST_JUDE_LEISH: Cytotoxicity at 2uM final concentration against transgenic Leishmania Mexicana promastigotes LmGT2 that are glucose transport deficient and complemented with the L. Mexicana glucose transporter 2. Activity is measured by DNA content using SYBR green in vitro"}}}
{"compound": "CN1CCCC(CN2CCN(Cc3ccc(-c4ccc(-c5nc6cc(F)ccc6[nH]5)cc4)cc3)CC2)C1", "note": "(stereo unspecified)", "values": [{"measurement": "inhibition", "setting": "[1]", "value": 2.18, "unit": "%"}, {"measurement": "inhibition", "setting": "[2]", "value": 4.45, "unit": "%"}, {"measurement": "inhibition", "setting": "[3]", "value": 2.38, "unit": "%"}]}
{"compound": "N#CN1CC[C@H](CS(=O)(=O)c2cccc(Br)c2)C1", "values": [{"measurement": "inhibition", "setting": "[1]", "value": 6.21, "unit": "%"}, {"measurement": "inhibition", "setting": "[2]", "value": 4.67, "unit": "%"}, {"measurement": "inhibition", "setting": "[3]", "value": 2.05, "unit": "%"}]}
{"compound": "CC(C)c1ccc(NS(=O)(=O)c2cccc(C(=O)NC3CCN(CC4CCCCC4)CC3)c2)cc1", "values": [{"measurement": "inhibition", "setting": "[1]", "value": 3.07, "unit": "%"}, {"measurement": "inhibition", "setting": "[2]", "value": 1.15, "unit": "%"}, {"measurement": "inhibition", "setting": "[3]", "value": 1.74, "unit": "%"}]}
{"compound": "O=C(/C=C/c1ccc(Br)cc1)NCCCCCN1CCC(c2c[nH]c3ccccc23)CC1", "values": [{"measurement": "inhibition", "setting": "[1]", "value": 25.2, "unit": "%"}, {"measurement": "inhibition", "setting": "[2]", "value": 17.3, "unit": "%"}, {"measurement": "inhibition", "setting": "[3]", "value": 12.7, "unit": "%"}]}
{"compound": "O=C(N[C@@H](CC1CCCCC1)C(=O)NC1CCCc2ccccc21)c1ccc(O)c(-c2cccc(C(F)(F)F)c2)c1", "note": "(stereo partly specified)", "values": [{"measurement": "inhibition", "setting": "[1]", "value": 4.07, "unit": "%"}, {"measurement": "inhibition", "setting": "[2]", "value": 1.73, "unit": "%"}, {"measurement": "inhibition", "setting": "[3]", "value": 2.66, "unit": "%"}]}
{"compound": "COc1ccc(Cl)cc1N1CCN(CCCNC(=O)c2ccc(-c3nc4ccc(C(F)(F)F)cc4[nH]3)c(C)c2)CC1", "values": [{"measurement": "inhibition", "setting": "[1]", "value": 2.82, "unit": "%"}, {"measurement": "inhibition", "setting": "[2]", "value": 0.02, "unit": "%"}, {"measurement": "inhibition", "setting": "[3]", "value": 0.17, "unit": "%"}]}
{"compound": "Cc1c(C(=O)C2CC2CN2CCC(N3CCCC3)CC2)sc2ccccc12", "note": "(stereo unspecified)", "values": [{"measurement": "inhibition", "setting": "[1]", "value": 7.33, "unit": "%"}, {"measurement": "inhibition", "setting": "[2]", "value": 11.8, "unit": "%"}, {"measurement": "inhibition", "setting": "[3]", "value": 5.26, "unit": "%"}]}
{"compound": "Cc1cccc2nc(-c3cccc(-c4ccc(NC(=O)c5cnn6cccnc56)cc4)c3)[nH]c12", "values": [{"measurement": "inhibition", "setting": "[1]", "value": 11.4, "unit": "%"}, {"measurement": "inhibition", "setting": "[2]", "value": 9.77, "unit": "%"}, {"measurement": "inhibition", "setting": "[3]", "value": 7.27, "unit": "%"}]}
{"compound": "COc1ccc(NC(=O)/C=C/c2ccccc2Cl)cc1OCCN1CCC(N2CCCC2)CC1", "values": [{"measurement": "inhibition", "setting": "[1]", "value": 2.99, "unit": "%"}, {"measurement": "inhibition", "setting": "[2]", "value": 3.87, "unit": "%"}, {"measurement": "inhibition", "setting": "[3]", "value": 4.44, "unit": "%"}]}
{"compound": "Cc1cc(C)c(CON2C(=N)N=C(N)NC2(C)C)cc1C", "values": [{"measurement": "inhibition", "setting": "[1]", "value": -0.51, "unit": "%"}, {"measurement": "inhibition", "setting": "[2]", "value": -0.15, "unit": "%"}, {"measurement": "inhibition", "setting": "[3]", "value": -0.63, "unit": "%"}]}
{"compound": "O=C(Nc1cccc(-c2cccc(-c3nc4ccccc4[nH]3)c2)c1)c1cccnc1", "values": [{"measurement": "inhibition", "setting": "[1]", "value": 2.95, "unit": "%"}, {"measurement": "inhibition", "setting": "[2]", "value": 2.73, "unit": "%"}, {"measurement": "inhibition", "setting": "[3]", "value": 0.76, "unit": "%"}]}
{"compound": "CC(=O)c1nccc(C)c1N", "values": [{"measurement": "inhibition", "setting": "[1]", "value": 2.66, "unit": "%"}, {"measurement": "inhibition", "setting": "[2]", "value": 1.53, "unit": "%"}, {"measurement": "inhibition", "setting": "[3]", "value": 2.57, "unit": "%"}]}
